# Source: PubChem BioAssay (EPA / NIEHS)
# Active and inactive are the calls of the source. How the source made its calls: active means hit-call score of the fitted dose curve at least 0.9, where 1 is the maximum; inactive means score below 0.9.
# Read-out: Monocyte Chemoattractant Protein-1 (MCP1), CCL2 (gene 6347)
# Test: BSK_hDFCGF_MCP1: BioMAP Diversity Plus: hDFCGF Assay for Monocyte Chemoattractant Protein-1 (MCP1) Biomarker Activity (AID 2284285)
# Settings: primary human foreskin fibroblasts
# Procedure: BSK_hDFCGF is a cell-based, multiplexed-readout assay that uses foreskin fibroblast, a human skin primary cell, with measurements taken at 24 hours after chemical dosing in a 96-well plate.BSK_hDFCGF_MCP1 is an assay component measured in the BSK_hDFCGF assay. It measures MCP-1 antibody related to regulation of gene expression using ELISA technology.Data from the assay component BSK_hDFCGF_MCP1 was analyzed at the endpoint, BSK_hDFCGF_MCP1, in the positive analysis fitting direction relative to DMSO as the negative control and baseline of activity. Using a type of binding reporter, gain or loss-of-signal activity can be used to understand protein changes. To generalize the intended target to other relatable targets, this assay endpoint is annotated to the 'cytokine' intended target family, where the subfamily is 'chemotactic factor'.
# The levels of cell surface (or secreted, indicated by the prefix "s") biomarker endpoints were measured by ELISA. Overt cytotoxicity to cells in confluent adherent cultures (all systems other than the BT system) was assessed by measuring total protein levels using sulforhodamine B (SRB) staining in parallel cultures at the time of biomarker measurements, indicated as SRB endpoints. For proliferation assays for adherent cell types, individual cell types are cultured at sub-confluence and relative cell numbers quantified by SRB staining at time points optimized for each system (48 h: 3C and CASM3C systems; 72 h: BT and HDF3CGF systems; 96 h: SAg system). SRB was performed by staining cells with 0.1% SRB after fixation with 10% TCA and reading wells at 560 nm.Viability and proliferation of PBMC (T cells) was quantified by Alamar Blue reduction for the SAg and BT systems. For PBMC viability (referred to as PBMC Cytotoxicity within the assay endpoint names), cells were plated (75,000/well in a 96-well plate) and then chemical samples added for 1 h before addition of activators, SEB and TSST-1 (20 ng/mL final concentration each). Cells were incubated for 90 h. Then, Alamar Blue (20 uL/well) (Invitrogen, Cat DAL1100) was added for 6 h, and the plates were read with a fluorescence microplate reader at 546/580 nm (excitation/emission). For PBMC proliferation, cells were plated and activated as above but incubated for only 16 h prior to addition of Alamar Blue. Plates were read after 6 h.
row,SMILES,outcome
1,NCCNCCN,inactive
2,COc1cc(C=O)ccc1OC(=O)C(C)C,inactive
3,CC(=O)OCCC(C)CC(C)(C)C (configuration not stated),inactive
4,OC[C@H]1O[C@H](O[C@]2(CCl)O[C@H](CCl)[C@@H](O)[C@@H]2O)[C@H](O)[C@@H](O)[C@H]1Cl,inactive
5,C=CCOC(=O)CCC1CCCCC1,inactive
6,CC(=O)[C@H]1CC[C@H]2[C@@H]3CC=C4C[C@@H](O)CC[C@]4(C)[C@H]3CC[C@]12C,inactive
7,Nc1cc([N+](=O)[O-])ccc1O,inactive
8,OC1OC[C@@H](O)[C@H](O)[C@H]1O (some centres not stated),inactive
9,CCC(=O)OCc1ccccc1,inactive
10,C[C@H]1C[C@@H]2[C@H]([C@@H](O)C[C@@]3(C)[C@H]2CC[C@]3(O)C(=O)CO)[C@@]2(C)C=CC(=O)C=C12,inactive
11,Cc1cc(C2(c3cc(C)c(O)cc3C)OS(=O)(=O)c3ccccc32)c(C)cc1O,inactive
12,CC[Si](OC(C)=O)(OC(C)=O)OC(C)=O,inactive
